Measured values from PubChem BioAssay (NCATS).
Results filed as inconclusive are left out. A number with no mark means an inactive call. Calls of active or inactive are those of the source. Calls come from the whole dose curve.

test: Confirmatory qHTS for VERO E6 Cytotoxicity Assay: Counterscreen for SARS-CoV-2 CPE Assay (AID 1508605); settings: cell viability luminescence; series mostly up to 20 µM; activity change, negative = cytotoxic: at the top concentration; note: nearly all actives have a fitted effect of over 60% in size
% is set by controls: 0 for no effect and ±100 for the full control effect; potency is the fitted concentration of half-maximal effect.

Row | Structure (SMILES) | activity change, negative = cytotoxic | Potency
1 | COC(=O)CC[C@@H](C)C1CCC2C3CCC4C[C@H](OC(C)=O)CCC4(C)C3C[C@H](O)C21C (some centres undefined) | -2.3% | –
2 | COc1cc2nc(N3CCCCC3)nc(NC3CCN(Cc4ccccc4)CC3)c2cc1OC | – | 10 µM (active)
3 | O[C@H]1[C@H]2c3cc4c(cc3CN3CCC(=C[C@@H]1O)[C@H]23)OCO4 | – | 3.16 µM (active)
4 | CSc1ccc(C(=O)/C=C/c2cc(C)c(OC(C)(C)C(=O)O)c(C)c2)cc1 | -15.5% [at 40 µM] | –
5 | CC(=O)c1c(OCCN2CCCCC2)c(OCCC(C)c2ccc(F)cc2)c2oc(C)nc2c1C (centres undefined) | -15.5% | –
6 | Cc1ccc(-c2c(C(=O)CCl)n(CCCO)c3ncnc(N)c23)cc1 | -16.4% | –
7 | CC(C)c1cccc2c(-c3ccccc3)cc(-c3ccc(-c4ccc(C(=O)O)cc4)[nH]3)nc12 | -28% | –
8 | CO[C@H]1/C=C\C=C(\C)C(=O)NC2=CC(=O)C(NCCN(C)C)=C(C[C@@H](C)C[C@H](OC)[C@H](O)[C@@H](C)/C=C(/C)[C@@H]1OC(N)=O)C2=O | – | 5.62 µM (active)
9 | CCc1ccccc1OC[C@@H](O)CN[C@H]1CCCc2ccccc21 | -13.4% | –
10 | COc1ccc(NC(=O)c2ccc(-c3ccc(-c4nnc(C)o4)cc3C)cc2)cc1N1CCN(C)CC1 | -3.86% | –
11 | COc1cc(N(C)CCN(C)C)c(N)cc1Nc1nccc(-c2cn(C)c3ccccc23)n1 | -7.12% | –
12 | CCC(C)CNCC(=O)N1CCC2SC=CC2C1COc1cccc(C)c1 (centres undefined) | -18.4% | –
13 | C=C1C(=O)O[C@H]2C3=C(C)CCC[C@]3(C)C(=O)C[C@@H]12 | – | 10 µM (active)
14 | COc1cc(-n2cnc3cc(-c4ccc(Cl)cc4)sc3c2=O)ccc1OCCN1CCCC1 | -16.3% | –
15 | C[C@@H]1CN(CC(=O)N2CC(C)(C)c3ncc(Cc4ccc(F)cc4)cc32)[C@@H](CN2CCOC[C@H]2C)CN1 | -11.4% | –
16 | CCN(CC)CCCS(=O)(=O)N[C@H](CCc1ccccc1)c1nc(Cc2ccc(Br)cc2)no1 | -13.7% | –
17 | CS(=O)(=O)NCC1CCC(Nc2nc3c(s2)CCSc2ccccc2-3)CC1 (centres undefined) | -16% | –
18 | Cc1nc2ccc(Oc3ccc(F)cc3)cc2c(=O)n1C[C@H]1CCCN(C(C)C)C1 | -6.31% | –
19 | CCN(CC)CCN(Cc1ccc(-c2ccc(C(F)(F)F)cc2)cc1)C(=O)Cn1c(SCc2ccc(F)cc2)nc(=O)c2c1CCC2 | – | 10 µM (active)
20 | CCC(C)CNCC(=O)N1CCc2sccc2C1COc1cccc(C)c1 (centres undefined) | -17.3% | –

Row | Structure (SMILES) | activity change, negative = cytotoxic | Potency
21 | COc1ccc2c(c1)CN(C(=O)CCN1CCC(Cc3ccccc3)CC1)CCS2 | -11% [at 10 µM] | –
22 | C[C@H](NC(=O)[C@H](Cc1ccccc1)NC(=O)OCc1ccccc1)C(=O)CF | 4.12% | –
23 | CC(C)(C[C@@](O)(Cc1cc2ccncc2[nH]1)C(F)(F)F)c1cc(F)ccc1O | -24.4% | –
24 | COc1cc2nc(N3CCC(N4CCCCC4)CC3)nc(NC3CCCCCC3)c2cc1OC | – | 6.31 µM (active)
25 | O=C(c1ccc(-c2ccc(Cl)cc2)o1)N(Cc1ccccn1)c1ccc(N2CCNCC2)cc1 | – | 11.2 µM (active)
26 | NC(=O)c1cnc(N[C@@H]2CCCC[C@@H]2N)nc1Nc1cccc(-n2nccn2)c1 | -26.3% | –
27 | C=C1Cc2c(Cl)cc3[nH]c4c5c3c2[C@@]2(O)[C@@H]1C[C@@H]2C(C)(C)O[C@H]5C1CC[C@@]2(O)[C@@]35O[C@@H]3[C@H]3OC(C)(C)[C@H]3O[C@H]5CC[C@]2(C)[C@@]41C (some centres undefined) | -15.6% [at 6.64 µM] | –
28 | COC(=O)Nc1cc(Nc2cc(NC3CC3)c3ncc(C#N)n3n2)c(Cl)c(N2CCN(C)CC2)c1 | – | 2.51 µM (active)
29 | CC(C)(C)c1ccc(C(=O)Nc2cc(Cl)c(Br)cc2C(=O)O)cc1 | – | 10 µM (active)
30 | O=C(/C=C/c1ccccc1)NC(NC(=S)Nc1cccc2cccnc12)C(Cl)(Cl)Cl (centres undefined) | -15.1% | –
31 | COc1ccc(-c2csc(NC(=O)[C@H]3CCCCN3S(=O)(=O)c3ccc(C)cc3)n2)cc1 | 4.47% | –
32 | CCCc1cc(C)[nH]c(=O)c1CNC(=O)c1cc(-c2ccnc(N3CCN(C)CC3)c2)cc2c1cnn2C(C)C | -18.7% | –
33 | COc1ccc2c(c1)[C@]1(C[C@H]1c1ccc3c(/C=C/c4ccc(CN5C[C@@H](C)O[C@@H](C)C5)cc4)n[nH]c3c1)C(=O)N2 | -32.8% | –
34 | CCC(C)C(=O)OC12C(OC(C)=O)C(C)C3(O)C(C=C(CO)CC4(O)C(=O)C(C)=CC43)C1C2(C)C (centres undefined) | -11% [at 10 µM] | –
35 | COc1ccc2sc(NC(c3ccc(OC(F)F)cc3)c3ccc4cccnc4c3O)nc2c1 (centres undefined) | – | 0.708 µM (active)
36 | CCCCCCCCC(=O)N[C@H](CN1CCCC1)[C@H](O)c1ccc2c(c1)OCCO2 | -23.1% | –
37 | CCC(CC)COC(=O)[C@H](C)N[P@](=O)(OC[C@H]1O[C@@](C#N)(c2ccc3c(N)ncnn23)[C@H](O)[C@@H]1O)Oc1ccccc1 | 0.98% | –
38 | C/C=C(\C)C(=O)OC1C(C)C2(O)C3C=C(C)C(=O)C3CC(CO)=CC2C2C(C)(C)C12OC(C)=O (centres undefined) | -11% [at 10 µM] | –
39 | O=C1NC(=O)c2cc(Nc3ccc(F)cc3)c(Nc3ccc(F)cc3)cc21 | – | 11.2 µM (active)
